The list is not random: actives were taken first. Their share in the collection is about 2.9%.
Rtt109 HAT inh – C. albicans Rtt109 histone acetyltransferase inhibition; purified Rtt109/Vps75, ThioGlo CoA-SH fluorescence, 4 h; inhibition, % at 34.9 µM; hit rate 0.16% among 330,000;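 active = inhibition of at least 50% in every replicate; inconclusive = best replicate reaches 50% inhibition but some replicates fall short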
HGIII-sPLA2 inh – Inhibits HGIII-sPLA2 liposome hydrolysis, primary screen; Q9NZ20; QFRET BODIPY PC-A2 liposome hydrolysis, fluorescence; inhibition, % at 12.2 µM; hit rate 0.56% among 370,000; AID 743126;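 active = inhibition above mean plus 3 SD of compounds lying within the high and low control bounds, cut at about 19% in these data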;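 also: 0% = median of test compound wells and 100% = no enzyme DMSO wells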
Target sequence (Q9NZ20 whole entry, looked up): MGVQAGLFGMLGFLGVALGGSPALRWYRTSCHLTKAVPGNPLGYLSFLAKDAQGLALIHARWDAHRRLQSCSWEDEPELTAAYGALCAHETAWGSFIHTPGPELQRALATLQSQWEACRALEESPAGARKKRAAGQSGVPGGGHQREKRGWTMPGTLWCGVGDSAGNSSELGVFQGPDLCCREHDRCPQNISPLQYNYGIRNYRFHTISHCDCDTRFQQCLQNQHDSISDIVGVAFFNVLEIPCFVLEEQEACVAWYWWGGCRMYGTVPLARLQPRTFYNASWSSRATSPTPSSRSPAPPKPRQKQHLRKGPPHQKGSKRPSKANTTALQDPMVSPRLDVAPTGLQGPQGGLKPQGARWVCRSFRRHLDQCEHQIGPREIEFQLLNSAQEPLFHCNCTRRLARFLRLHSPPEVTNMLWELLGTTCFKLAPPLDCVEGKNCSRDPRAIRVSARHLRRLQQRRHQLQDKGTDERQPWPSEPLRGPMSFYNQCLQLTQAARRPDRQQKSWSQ
DAGLB inhibitor – blocks human DAGLB lipase activity; Q8NCG7; HEK293T DAGLB membrane lysate, EnzChek fluorogenic substrate; inhibition, % at 5.17 µM; hit rate 0.059% among 340,000; in the data active = inhibition above about 34%;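 also: 0% = enzyme with vehicle and 100% = wells lacking enzyme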
Cardio protect – myocardial damage modulation in H9c2 cells. hit rate 0.63% among 360,000. protection from H2O2 cell death, % at 20 µM. H9c2 cardiomyocytes, H2O2 injury protection, ATPLite, 2 h;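 active = compounds giving at least 50% protection of heart cells from peroxide-induced death in the single-dose screen, raw or plate-pattern-corrected value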;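 also: 0% = DMSO wells with peroxide and 100% = DMSO wells without peroxide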
Myeloid diff MLP – myeloid differentiation induction. hit rate 1% among 360,000. AID 624256. ER-HoxA9 myeloid progenitors, lysozyme-GFP differentiation, flow cytometry. calls only at 10 µM;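 active = normalized GFP-positive differentiation at or above the plate's own cutoff, the solvent-only control mean plus 3 SD; inconclusive = no clear call, values can overlap the other calls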;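 also: cells exposed to compound for four days before flow analysis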
ABHD5-PLIN5 inh – ABHD5-PLIN5 protein interaction inhibition; Q00G26+Q8WTS1; Split G. princeps luciferase complementation, luminescence, 4 h; inhibition, % at 4 µM; hit rate 0.78% among 360,000;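 active = inhibition above the mean inhibition across every tested compound plus 3 SD, cut at about 22% in these data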;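 also: 0% = DMSO only wells and the 100% control is not disclosed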
Numbers without * were called inactive; i = inactive; ? = inconclusive; . = not tested or not shown; + = active, no number.

SMILES	Rtt109 HAT inh	HGIII-sPLA2 inh	DAGLB inhibitor	Cardio protect	Myeloid diff MLP	ABHD5-PLIN5 inh
COc1ccc(-c2nc3c(c(SCC(=O)N4CCOCC4)n2)Cc2c(CO)cnc(C)c2O3)cc1	6.5	-4.6	1.6	76.9*	i	4.0
CCC(=O)Nc1ccc(N2CCN(C(=O)c3cccs3)CC2)cc1	23.0	4.1	0.3	-7.5	i	-4.2
CC1=NN(c2ccccc2)C(=O)/C1=C\C=C1\N(C)c2ccccc2C1(C)C	-6.6	15.4	20.8	-4.7	i	11.4
CCOc1ccc(CCNC(=O)CN2C(=O)NC(CCSC)C2=O)cc1OCC (centres undefined)	11.3	-4.2	-1.3	-11.3	+	-0.2
O=C(NN1C(=O)c2ccc(-c3ccc4c(c3)C(=O)N(NC(=O)c3cccnc3)C4=O)cc2C1=O)c1cccnc1	2.9	1.1	0.8	-3.7	i	-0.5
CC(C)OC(=O)c1cc(C(=O)c2cc(Br)ccc2O)coc1=N	-11.7	-18.1	1.2	-14.6	i	-1.2
CC(C)OC(=O)c1cc(C(=O)c2cc(F)ccc2O)coc1=N	2.9	-17.9	-0.6	8.6	+	11.7
C=CC[C@]12C=C(OC)C(=O)C(OC)=C1O[C@@H](c1ccc3c(c1)OCO3)[C@H]2C	2.5	-0.9	-1.5	-0.3	i	0.5
CN(C)c1cccc(CNC(=O)c2ccc3nc([C@H]4C[C@H](O)[C@@H](CO)O4)[nH]c3c2)c1	.	18.3	.	-4.9	i	-3.3
CCOC(=O)c1cc2c(=O)n3cccc(C)c3nc2n(Cc2ccco2)c1=NC(=O)c1ccccc1	1.2	6.8	3.5	42.0	i	22.3*
N#Cc1ccsc1NC(=O)CSc1ncn[nH]1	-4.7	-12.5	-3.1	6.0	i	-8.4
Cc1cc(C)nc(NC(=O)c2csnn2)c1	-0.3	3.2	.	3.0	i	2.6
CC(=O)N1c2ccc3ccccc3c2C(C)CC12CCCCC2 (centres undefined)	19.1	7.7	-8.7	14.3	i	-11.0
COc1cccc(NC(=O)CN(C)C(=O)CCNC(=O)c2ccccc2OC)c1	4.9	-5.2	-0.3	-1.1	+	-6.4
CCOc1ccc(N(CC(=O)NCCc2ccccc2)C(=O)c2csnn2)cc1	4.6	13.6	-0.1	1.3	i	-5.4
Cc1nn(-c2ccccc2)c(N2CCCC2)c1/C=N/n1cnc2scc(-c3ccccc3)c2c1=O	3.7	-3.3	0.1	61.5*	i	-5.9
NC(Cc1ccccc1)c1csc(NC(=O)Nc2ccccc2Oc2ccccc2)n1 (centres undefined)	.	18.7	.	-23.0	+	-5.7
COC(=O)Cc1c(OC)ccn(CCc2c[nH]c3ccccc23)c1=O	6.9	-6.4	2.0	-13.3	i	3.8
COc1ccc(C(C(=O)NC2CCCC2)N(C(=O)c2ccco2)c2ccccc2C(C)=O)cc1OC (centres undefined)	-9.4	0.3	-0.1	2.2	i	-6.6
C[C@H](OC(=O)N1CCN(C(c2ccccc2)c2ccccc2)CC1)[C@@H]1O[C@@]2(C)CCC[C@H]1O2	-0.4	-6.7	-8.4	-6.7	i	-15.0
Cc1cc(C(=O)N/N=C/c2c(CO)cnc(C)c2O)c2ccccc2n1	9.2	-3.4	0.6	55.3*	i	8.6
COc1cccc(NC(=O)CN(C)C(=O)COc2ccccc2Cc2ccccc2)c1	13.3	-26.8	-2.6	-4.8	i	-5.4
c1cncc(-c2nc(NCC3COc4ccccc4O3)c3ccccc3n2)c1 (centres undefined)	5.9	-31.6	-0.7	51.7*	i	12.8
COc1ccc([N+](=O)[O-])c(S(=O)(=O)c2ccccc2)n1	.	1.2	.	-19.0	?	52.5*
Cc1cc(O)c(C(C)C)cc1N=Nc1ccccc1C(=O)O	9.7	-5.2	30.9	-6.8	i	11.5
SMILES	Rtt109 HAT inh	HGIII-sPLA2 inh	DAGLB inhibitor	Cardio protect	Myeloid diff MLP	ABHD5-PLIN5 inh
CN(C(=O)COC(=O)c1cccs1)c1c(N)n(Cc2ccccc2)c(=O)[nH]c1=O	0.9	2.4	0.8	1.6	i	-7.1
COc1ccc(NC(=O)CCc2nc3ccccc3c(=O)[nH]2)cc1S(=O)(=O)N1CCCCC1	-3.0	3.9	0.4	92.6*	i	-0.3
CCOC(=O)c1c(C)[nH]c(C(=O)COC(=O)/C=C/c2ccc3c(c2)OCO3)c1C	6.7	-1.7	-1.3	-2.3	i	0.2
S=C1NC2=C(CCCC2)C2(CCCCC2)N1	-10.8	10.2	-2.1	7.9	i	-4.9
COc1ccccc1N1CCN(C(=O)c2ccc3ncsc3c2)CC1	-2.9	9.1	-2.3	-4.2	+	-3.4
O=c1[nH]c(CN2CCc3ccccc3C2)nc2ccccc12	-6.3	-6.0	3.4	32.8	i	-0.9
O=C(CN1CCN(c2ccccc2)CC1)Nc1ccccc1C(F)(F)F	-16.4	4.7	-12.8	-6.6	i	-10.9
COc1ccc(-c2cc(-c3nnc(COC(=O)C4CC4C)o3)c3ccccc3n2)cc1OC (centres undefined)	0.5	-7.0	-6.6	85.1*	i	6.6
O=C(O)c1ccc(-c2ccc(/C=N/Nc3ccc([N+](=O)[O-])cc3)o2)cc1	50.0*	-4.3	-7.6	5.7	+	8.7
CNS(=O)(=O)c1cc2c3c(cccc3c1)C(=O)NC2=O	5.9	2.5	1.4	57.6*	i	-1.6
COc1cc(NC(=O)c2ccc3c(=O)n(Cc4ccco4)c(=S)[nH]c3c2)cc(OC)c1OC	3.1	-1.1	0.4	3.9	i	22.5*
CCCCCCc1cc2cc(-c3nnc(-c4ccccc4OC)o3)c(=O)oc2cc1O	-5.6	-9.3	5.5	-19.4	+	6.9
C1CCC(NC2=NCCO2)CC1	.	-2.5	-3.9	3.4	i	-3.3
CCOC(=O)C1CCCCN1C(=O)c1ccc2nc(Cc3ccc(OC)cc3)oc2c1 (centres undefined)	-14.8	-60.4	-1.1	-7.9	i	4.8
CC1c2cccn2CCN1S(=O)(=O)c1ccccc1 (centres undefined)	-9.5	4.5	-2.2	1.0	i	2.0
CN1CCN(C2Cc3ccccc3Sc3cc(C(F)(F)F)ccc32)CC1 (centres undefined)	.	-29.5	.	.	.	.
Cc1cccc(NC(=O)CSc2nnc(CSc3nc(C)cc(C)n3)n2Cc2ccco2)c1	7.3	-18.6	2.4	-1.5	+	1.9
Cc1ccc(S(=O)(=O)N2CCN(C(=O)c3cc(=O)[nH]c4ccccc34)CC2)c(C)c1	3.0	-6.5	-2.2	71.7*	i	1.8
COCCC1CCCCN1C(=O)c1cc(COc2ccc(-n3cncn3)cc2)on1 (centres undefined)	-13.4	3.5	-1.0	-19.1	i	-2.1
O=C(Nc1nnc(-c2cccs2)o1)c1cccc(Oc2ccccc2)c1	14.8	-3.9	5.8	53.2*	i	4.2
CC(C)(C)NC(=S)N/N=C\c1ccc(-c2ccc([N+](=O)[O-])cc2)o1	.	-3.4	.	9.4	+	-2.5
COc1ccccc1/C=C/C(=O)NCC(=O)N/N=C/c1cc(Br)ccc1OC	14.9	-11.7	-0.1	98.3*	i	4.9
FC(F)(F)c1nnc2c(Sc3ccccc3)nc3ccc(Cl)cc3n12	-5.5	2.6	-3.2	-10.1	?	3.2

Screens (PubChem)
